Test results from the supplement of paper PMC10849652.
Targets with a hit are over-represented here; the source holds about 7,900 in all. About 0.6% of all pairs of compound and target were hits.

Experiments:
Experiment in all cases: log2 fold change, soluble protein after heating vs DMSO (PISA); higher = thermal stabilisation; K562 cells, 10 uM, 30 min; active = over 0.2 and 3.5 SD of the protein, either way, in both replicates (recomputed)
bafetinib = compound: Cc1ccc(NC(=O)c2ccc(CN3CC[C@H](N(C)C)C3)c(C(F)(F)F)c2)cc1Nc1nccc(-c2cncnc2)n1 [bafetinib]
Method in brief: (§1)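 K562 cells at 2×10^6 cells/mL were exposed to 10 μM compound for 30 min, then aliquots were heated for 3 min across 48°C-58°C, pooled, and extracted in PBS containing 0.5% NP-40 at 4°C. The supernatant after 21,000xg for 90 min was taken as soluble protein and measured by TMTpro 16plex LC-MS/MS with channel sums equalised. Thermal stability is reported relative to control samples, with values from duplicates. Fold changes are given on a log2 scale.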

[1] = compound: Cc1cccc(CC(=O)N2CCc3c2ccc(-c2cn(C)c4ncnc(N)c24)c3F)n1
Method in brief: as §1

nilotinib = compound: Cc1cn(-c2cc(NC(=O)c3ccc(C)c(Nc4nccc(-c5cccnc5)n4)c3)cc(C(F)(F)F)c2)cn1 [nilotinib]
Method in brief: as §1

[2] = compound: Cc1nc(Nc2n[nH]c3c2CN(C(=O)N[C@H](CN(C)C)c2ccccc2)C3(C)C)c2sccc2n1
Method in brief: as §1

dasatinib = compound: Cc1nc(Nc2ncc(C(=O)Nc3c(C)cccc3Cl)s2)cc(N2CCN(CCO)CC2)n1 [dasatinib]
Method in brief: as §1

[3] = compound: Cc1ncc(-c2ccnc(Nc3ccc(S(C)(=O)=O)cc3)n2)n1C(C)C
Method in brief: as §1

[4] = compound: Cn1cc(-c2ccc3c(c2)CCN3C(=O)Cc2cccc(C(F)(F)F)c2)c2c(N)ncnc21
Method in brief: as §1

[5] = compound: Cn1cc(-c2ccc3nnc(C(F)(F)c4ccc5ncccc5c4)n3n2)cn1
Method in brief: as §1

tipifarnib = compound: Cn1cncc1[C@@](N)(c1ccc(Cl)cc1)c1ccc2c(c1)c(-c1cccc(Cl)c1)cc(=O)n2C [tipifarnib]
Method in brief: as §1

mubritinib = compound: FC(F)(F)c1ccc(/C=C/c2nc(COc3ccc(CCCCn4ccnn4)cc3)co2)cc1 [mubritinib]
Method in brief: as §1

Measured: log2 fold change

GSK3A (UniProt P49840)
Sequence of UniProt P49840 (P49840 whole entry, looked up): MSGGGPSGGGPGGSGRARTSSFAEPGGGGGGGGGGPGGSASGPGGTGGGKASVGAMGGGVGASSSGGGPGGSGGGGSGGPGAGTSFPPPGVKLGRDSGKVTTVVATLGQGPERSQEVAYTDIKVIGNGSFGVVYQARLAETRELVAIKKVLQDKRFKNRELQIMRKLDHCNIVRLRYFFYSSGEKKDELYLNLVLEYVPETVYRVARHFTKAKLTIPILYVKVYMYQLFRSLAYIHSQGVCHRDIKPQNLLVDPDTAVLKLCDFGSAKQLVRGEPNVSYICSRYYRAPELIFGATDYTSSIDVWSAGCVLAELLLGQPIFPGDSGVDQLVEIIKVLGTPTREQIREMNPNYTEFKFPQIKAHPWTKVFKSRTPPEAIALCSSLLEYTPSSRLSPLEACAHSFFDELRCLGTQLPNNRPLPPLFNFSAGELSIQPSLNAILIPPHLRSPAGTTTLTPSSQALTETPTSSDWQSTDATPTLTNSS
inactive: bafetinib -0.052 | [1] -0.027 | nilotinib -0.01 | dasatinib -0.024 | [4] -0.004 | [5] 0.011 | tipifarnib -0.033 | mubritinib 0.038
active: [2] 0.308 | [3] 0.383

GALK1 isoform 2 (UniProt P51570)
inactive: bafetinib 0.061 | [1] 0.062 | nilotinib -0.018 | [2] -0.001 | dasatinib -0.043 | [3] -0.015 | [4] 0.055 | [5] -0.084 | tipifarnib -0.136 | mubritinib 0.01

HEATR5B (UniProt Q9P2D3)
Sequence of UniProt Q9P2D3 (Q9P2D3 whole entry, looked up): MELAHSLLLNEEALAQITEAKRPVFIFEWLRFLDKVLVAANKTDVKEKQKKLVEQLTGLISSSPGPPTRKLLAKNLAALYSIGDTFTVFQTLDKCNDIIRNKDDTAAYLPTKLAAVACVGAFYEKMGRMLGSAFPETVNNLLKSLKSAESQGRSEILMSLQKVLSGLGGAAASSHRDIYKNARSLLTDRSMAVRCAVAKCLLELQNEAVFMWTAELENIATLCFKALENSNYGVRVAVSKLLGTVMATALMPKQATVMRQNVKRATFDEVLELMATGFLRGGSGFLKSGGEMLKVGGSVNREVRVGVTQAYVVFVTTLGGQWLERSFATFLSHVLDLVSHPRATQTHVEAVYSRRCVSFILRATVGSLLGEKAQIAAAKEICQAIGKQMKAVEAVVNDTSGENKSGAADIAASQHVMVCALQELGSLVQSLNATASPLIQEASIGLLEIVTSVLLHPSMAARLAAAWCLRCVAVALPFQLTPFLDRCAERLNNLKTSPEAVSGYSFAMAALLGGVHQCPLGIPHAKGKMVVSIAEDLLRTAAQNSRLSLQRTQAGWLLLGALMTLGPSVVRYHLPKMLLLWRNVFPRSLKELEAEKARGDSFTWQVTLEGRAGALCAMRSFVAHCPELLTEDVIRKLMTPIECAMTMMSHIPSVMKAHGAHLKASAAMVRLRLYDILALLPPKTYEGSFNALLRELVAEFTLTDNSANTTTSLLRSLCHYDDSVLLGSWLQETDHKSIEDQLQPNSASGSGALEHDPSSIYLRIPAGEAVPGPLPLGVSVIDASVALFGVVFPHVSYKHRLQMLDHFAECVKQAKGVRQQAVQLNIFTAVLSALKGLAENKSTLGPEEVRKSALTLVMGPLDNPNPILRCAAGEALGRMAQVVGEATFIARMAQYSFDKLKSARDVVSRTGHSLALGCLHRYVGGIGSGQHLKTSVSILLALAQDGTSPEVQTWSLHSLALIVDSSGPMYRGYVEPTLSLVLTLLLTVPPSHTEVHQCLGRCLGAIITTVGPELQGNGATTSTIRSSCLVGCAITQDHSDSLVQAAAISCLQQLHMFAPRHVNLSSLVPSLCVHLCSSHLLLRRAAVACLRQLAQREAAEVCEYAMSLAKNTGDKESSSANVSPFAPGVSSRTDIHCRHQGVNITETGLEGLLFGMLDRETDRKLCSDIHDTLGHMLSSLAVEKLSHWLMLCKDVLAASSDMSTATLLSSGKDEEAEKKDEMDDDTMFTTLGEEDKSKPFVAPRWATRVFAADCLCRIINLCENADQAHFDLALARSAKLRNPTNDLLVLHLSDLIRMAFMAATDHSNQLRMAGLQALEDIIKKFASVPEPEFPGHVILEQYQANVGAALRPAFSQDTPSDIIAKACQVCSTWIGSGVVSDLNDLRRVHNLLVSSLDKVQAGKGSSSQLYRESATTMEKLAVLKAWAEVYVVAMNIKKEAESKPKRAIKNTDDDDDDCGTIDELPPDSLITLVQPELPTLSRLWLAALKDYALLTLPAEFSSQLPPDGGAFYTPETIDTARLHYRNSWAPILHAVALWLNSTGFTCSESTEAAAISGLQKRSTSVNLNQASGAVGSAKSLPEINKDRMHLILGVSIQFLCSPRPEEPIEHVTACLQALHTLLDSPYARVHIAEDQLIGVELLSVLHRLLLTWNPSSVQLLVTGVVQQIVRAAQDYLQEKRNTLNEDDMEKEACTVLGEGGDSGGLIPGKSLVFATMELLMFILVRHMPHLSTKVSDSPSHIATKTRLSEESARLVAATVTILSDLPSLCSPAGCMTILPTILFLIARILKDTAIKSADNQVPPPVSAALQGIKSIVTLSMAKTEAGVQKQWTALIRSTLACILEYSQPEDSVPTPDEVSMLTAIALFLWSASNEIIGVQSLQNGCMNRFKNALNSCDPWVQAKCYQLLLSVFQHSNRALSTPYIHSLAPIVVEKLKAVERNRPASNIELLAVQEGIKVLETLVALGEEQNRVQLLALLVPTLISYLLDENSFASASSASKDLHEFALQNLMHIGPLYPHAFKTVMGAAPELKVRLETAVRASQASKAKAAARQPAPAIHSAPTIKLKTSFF
inactive: bafetinib -0.007 | [1] 0.014 | nilotinib -0.049 | [2] -0.066 | dasatinib -0.119 | [3] 0.072 | [4] -0.029 | [5] -0.012 | tipifarnib -0.052 | mubritinib 0.034

FIS1 (UniProt Q9Y3D6)
Sequence of UniProt Q9Y3D6 (Q9Y3D6 whole entry, looked up): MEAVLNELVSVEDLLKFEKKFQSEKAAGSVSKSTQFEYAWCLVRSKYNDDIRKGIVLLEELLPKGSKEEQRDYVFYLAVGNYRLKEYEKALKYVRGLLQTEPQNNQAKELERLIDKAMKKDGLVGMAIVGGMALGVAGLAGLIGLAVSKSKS
inactive: bafetinib -0.087 | [1] -0.034 | nilotinib 0.041 | [2] -0.002 | dasatinib -0.044 | [3] 0.007 | [4] 0.111 | [5] 0.07 | tipifarnib -0.024 | mubritinib 0.053

FLNA (UniProt P21333)
inactive: bafetinib 0.011 | [1] 0.059 | nilotinib -0.056 | [2] -0.025 | dasatinib -0.158 | [3] 0.059 | [4] -0.053 | [5] 0.007 | tipifarnib -0.176 | mubritinib 0.112

FBXO9 (UniProt Q9UK97)
Sequence of UniProt Q9UK97 (Q9UK97 whole entry, looked up): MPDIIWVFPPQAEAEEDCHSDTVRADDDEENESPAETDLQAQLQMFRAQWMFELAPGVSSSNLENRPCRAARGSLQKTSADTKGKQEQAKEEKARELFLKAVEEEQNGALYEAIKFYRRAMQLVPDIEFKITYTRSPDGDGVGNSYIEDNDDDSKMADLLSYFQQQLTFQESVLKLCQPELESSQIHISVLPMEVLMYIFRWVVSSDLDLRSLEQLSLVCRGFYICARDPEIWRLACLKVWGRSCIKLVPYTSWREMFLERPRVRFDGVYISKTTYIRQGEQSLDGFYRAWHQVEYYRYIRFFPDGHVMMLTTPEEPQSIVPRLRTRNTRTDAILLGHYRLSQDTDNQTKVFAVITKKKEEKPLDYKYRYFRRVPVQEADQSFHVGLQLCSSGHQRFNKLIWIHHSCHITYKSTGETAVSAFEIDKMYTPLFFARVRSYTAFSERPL
inactive: bafetinib 0.067 | [1] 0.234 | nilotinib 0.087 | [2] -0.354 | dasatinib -0.056 | [3] -0.113 | [4] -0.236 | [5] -0.093 | tipifarnib -0.088 | mubritinib -0.265

IGF2BP2 (UniProt Q9Y6M1)
Sequence of UniProt Q9Y6M1 (Q9Y6M1 whole entry, looked up): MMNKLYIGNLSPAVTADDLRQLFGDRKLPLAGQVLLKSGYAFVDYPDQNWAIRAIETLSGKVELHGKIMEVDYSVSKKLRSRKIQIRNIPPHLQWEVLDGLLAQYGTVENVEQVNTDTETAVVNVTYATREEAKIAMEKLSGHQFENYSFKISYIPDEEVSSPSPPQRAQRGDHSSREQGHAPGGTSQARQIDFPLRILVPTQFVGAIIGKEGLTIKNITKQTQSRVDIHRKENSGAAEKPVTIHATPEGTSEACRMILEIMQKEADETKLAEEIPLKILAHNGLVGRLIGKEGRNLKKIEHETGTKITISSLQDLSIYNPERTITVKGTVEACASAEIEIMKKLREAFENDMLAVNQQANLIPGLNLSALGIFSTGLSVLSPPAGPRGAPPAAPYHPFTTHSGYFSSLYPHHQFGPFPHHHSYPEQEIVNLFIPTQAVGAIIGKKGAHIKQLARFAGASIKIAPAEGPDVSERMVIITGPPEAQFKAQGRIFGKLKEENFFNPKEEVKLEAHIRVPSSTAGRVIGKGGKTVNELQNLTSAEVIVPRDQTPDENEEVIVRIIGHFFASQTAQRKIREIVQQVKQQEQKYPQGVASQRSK
inactive: bafetinib 0.121 | [1] 0.004 | nilotinib -0.058 | [2] -0.018 | dasatinib 0.038 | [3] -0.039 | [4] -0.228 | [5] -0.191 | tipifarnib 0.069 | mubritinib -0.071

GTF2B (UniProt Q00403)
Sequence of UniProt Q00403 (Q00403 whole entry, looked up): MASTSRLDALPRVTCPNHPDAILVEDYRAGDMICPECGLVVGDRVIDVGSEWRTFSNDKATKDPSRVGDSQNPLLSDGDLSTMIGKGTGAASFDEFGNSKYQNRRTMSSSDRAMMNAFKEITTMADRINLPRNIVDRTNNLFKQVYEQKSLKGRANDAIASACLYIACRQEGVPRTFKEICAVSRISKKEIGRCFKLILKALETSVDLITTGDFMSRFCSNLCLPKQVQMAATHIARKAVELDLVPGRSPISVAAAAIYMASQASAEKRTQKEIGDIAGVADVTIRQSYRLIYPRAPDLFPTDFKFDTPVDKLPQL
inactive: bafetinib -0.005 | [1] 0.139 | nilotinib -0.134 | [2] -0.13 | dasatinib -0.247 | [3] 0.006 | [4] 0.031 | [5] 0.102 | tipifarnib -0.082 | mubritinib 0.007

FBXO3 (UniProt Q9UK99)
inactive: bafetinib -0.052 | [1] 0.06 | nilotinib -0.031 | [2] -0.024 | dasatinib -0.054 | [3] -0.006 | [4] 0.041 | [5] -0.035 | tipifarnib -0.007 | mubritinib 0.055

GLUD2 (UniProt P49448)
inactive: bafetinib 0.234 | [1] 0.02 | [2] 0.21 | dasatinib -0.021 | [3] -0.031 | [5] -0.028 | tipifarnib 0.079 | mubritinib 0.041
active: nilotinib 0.478 | [4] 0.265

HIP1R (UniProt O75146)
inactive: bafetinib -0.021 | [1] 0.043 | nilotinib -0.11 | [2] 0.016 | dasatinib -0.144 | [3] -0.019 | [4] 0.022 | [5] -0.013 | tipifarnib -0.075 | mubritinib 0.036

GSK3B isoform 2 (UniProt P49841)
inactive: bafetinib -0.003 | [1] 0.055 | nilotinib -0.04 | [2] 0.094 | dasatinib -0.115 | [3] 0.124 | [4] 0.055 | [5] -0.013 | tipifarnib -0.024 | mubritinib -0.008

GABPA (UniProt Q06546)
inactive: bafetinib -0.036 | [1] 0.034 | nilotinib -0.103 | [2] -0.115 | dasatinib -0.12 | [3] -0.026 | [4] 0.048 | [5] 0.111 | tipifarnib -0.149 | mubritinib 0.019

FBL (UniProt P22087)
inactive: bafetinib 0.29 | [1] -0.039 | nilotinib 0.094 | [2] -0.017 | dasatinib 0.454 | [3] -0.01 | [4] -0.337 | [5] -0.097 | tipifarnib 0.301 | mubritinib -0.241

GEMIN6 (UniProt Q8WXD5)
Sequence of UniProt Q8WXD5 (Q8WXD5 whole entry, looked up): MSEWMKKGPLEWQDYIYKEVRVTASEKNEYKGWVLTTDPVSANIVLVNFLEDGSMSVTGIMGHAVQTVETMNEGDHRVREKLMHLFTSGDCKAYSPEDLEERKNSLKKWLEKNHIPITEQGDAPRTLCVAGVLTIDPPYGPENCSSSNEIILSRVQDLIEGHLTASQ
active: [5] 0.306
inactive: bafetinib -0.011 | [1] -0.042 | nilotinib 0.004 | [2] 0.015 | dasatinib -0.024 | [3] -0.022 | [4] 0.018 | tipifarnib -0.002 | mubritinib 0.067

GTF2H3 (UniProt Q13889)
inactive: bafetinib -0.009 | [1] 0.058 | nilotinib 0.041 | [2] 0 | dasatinib 0.024 | [3] -0.064 | [4] -0.113 | [5] -0.02 | tipifarnib -0.025 | mubritinib 0.023

GALNT2 (UniProt Q10471)
inactive: bafetinib -0.046 | [1] 0.041 | nilotinib -0.07 | [2] -0.066 | dasatinib -0.004 | [3] 0.056 | [4] 0.032 | [5] -0.018 | tipifarnib 0.008 | mubritinib 0.008

HRC (UniProt P23327)
inactive: bafetinib -0.098 | [1] -0.147 | nilotinib 0.01 | [2] -0.017 | dasatinib 0.055 | [3] -0.039 | [4] -0.038 | [5] 0.037 | tipifarnib 0.016 | mubritinib 0.041

HEXB (UniProt P07686)
active: bafetinib -0.468
inactive: [1] -0.04 | nilotinib 0.002 | [2] 0.032 | dasatinib 0.039 | [3] -0.024 | [4] 0.021 | [5] 0.01 | tipifarnib 0.026 | mubritinib 0.008

GMEB2 (UniProt Q9UKD1)
inactive: bafetinib 0.019 | [1] 0.013 | nilotinib 0.019 | [2] -0.021 | dasatinib -0.036 | [3] -0.05 | [4] -0.084 | [5] -0.006 | tipifarnib -0.011 | mubritinib -0.041

HK2 (UniProt P52789)
inactive: bafetinib -0.215 | [1] 0.029 | [2] -0.194 | dasatinib -0.106 | [3] -0.03 | [4] 0.022 | [5] 0.01 | tipifarnib -0.01 | mubritinib 0.046
active: nilotinib -0.967

HOOK3 (UniProt Q86VS8)
inactive: bafetinib -0.047 | [1] 0.029 | nilotinib -0.088 | [2] -0.078 | dasatinib -0.07 | [3] 0.009 | [4] 0.002 | [5] -0.027 | tipifarnib -0.001 | mubritinib -0.024

IFRD2 isoform 2 (UniProt Q12894)
inactive: bafetinib -0.083 | [1] -0.019 | nilotinib 0.153 | [2] 0.047 | dasatinib 0.028 | [3] 0.236 | [4] 0.07 | [5] -0.176 | tipifarnib 0.08 | mubritinib 0.073

GATA1 (UniProt P15976)
Sequence of UniProt P15976 (P15976 whole entry, looked up): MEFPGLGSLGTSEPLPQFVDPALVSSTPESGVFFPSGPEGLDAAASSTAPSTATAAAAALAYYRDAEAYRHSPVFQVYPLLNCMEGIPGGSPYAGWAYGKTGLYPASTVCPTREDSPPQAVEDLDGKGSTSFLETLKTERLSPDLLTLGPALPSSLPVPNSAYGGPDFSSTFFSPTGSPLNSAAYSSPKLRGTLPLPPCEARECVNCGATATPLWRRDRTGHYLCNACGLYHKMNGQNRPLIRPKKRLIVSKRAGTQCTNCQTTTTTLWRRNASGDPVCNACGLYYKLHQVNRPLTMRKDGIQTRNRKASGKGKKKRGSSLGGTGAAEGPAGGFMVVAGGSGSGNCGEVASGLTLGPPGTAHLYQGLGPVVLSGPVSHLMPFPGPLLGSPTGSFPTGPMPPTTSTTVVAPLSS
inactive: bafetinib -0.09 | [1] 0.007 | nilotinib 0.028 | [2] 0.033 | dasatinib 0.157 | [3] -0.008 | [4] -0.084 | [5] -0.017 | tipifarnib -0.015 | mubritinib -0.033

GLS isoform 3 (UniProt O94925)
inactive: bafetinib 0.045 | [1] 0.028 | nilotinib -0.238 | [2] -0.162 | dasatinib -0.282 | [3] 0.046 | [4] -0.097 | [5] 0.114 | tipifarnib -0.208
active: mubritinib -0.492

HIST2H2BF isoform 2 (UniProt Q5QNW6)
inactive: bafetinib 0.211 | [1] -0.189 | nilotinib -0.044 | [2] -0.006 | dasatinib 0.147 | [3] 0.012 | [4] -0.358 | [5] -0.098 | tipifarnib -0.018 | mubritinib -0.173

GTF2A2 (UniProt P52657)
Sequence of UniProt P52657 (P52657 whole entry, looked up): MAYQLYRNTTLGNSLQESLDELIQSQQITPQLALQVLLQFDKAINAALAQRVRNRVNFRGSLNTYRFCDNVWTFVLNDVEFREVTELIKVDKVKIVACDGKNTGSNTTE
inactive: bafetinib -0.032 | [1] -0.036 | nilotinib -0.025 | [2] 0.022 | dasatinib 0.047 | [3] -0.021 | [4] 0.056 | [5] 0.104 | tipifarnib -0.028 | mubritinib 0.008

FMC1 (UniProt Q96HJ9)
Sequence of UniProt Q96HJ9 (Q96HJ9 whole entry, looked up): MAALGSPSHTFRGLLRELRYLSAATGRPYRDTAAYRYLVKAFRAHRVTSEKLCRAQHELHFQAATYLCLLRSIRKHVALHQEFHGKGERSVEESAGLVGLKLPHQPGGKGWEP
inactive: bafetinib -0.128 | [1] -0.026 | nilotinib 0.009 | [2] 0.045 | dasatinib 0.006 | [3] -0.012 | [4] -0.006 | [5] 0.009 | tipifarnib 0.035 | mubritinib 0.016

HNRNPH1 (UniProt P31943)
inactive: bafetinib 0.004 | [1] 0.037 | nilotinib -0.141 | [2] -0.236 | dasatinib -0.083 | [3] -0.116 | [4] 0.022 | [5] 0.055 | tipifarnib -0.124 | mubritinib -0.044

IFT74 (UniProt Q96LB3)
inactive: bafetinib -0.095 | [1] 0.015 | nilotinib 0.166 | [2] 0.063 | dasatinib 0.057 | [3] 0.008 | [4] 0.015 | [5] -0.053 | tipifarnib -0.052 | mubritinib 0.186
